This is one part of the list. The source made the active and inactive calls. The call rests on the fitted dose curve; in most records, active means well fitted inhibition curve with a large enough effect; inconclusive means small, poorly fitted or top-dose-only effect, or another doubt; inactive means no such curve, though single readings can be large or run the other way.
What follows are molecules tested against Vitamin D3 receptor (Homo sapiens) (UniProt P11473) (assay: qHTS for Inhibitors of the vitamin D receptor (VDR): Hit Validation using a Fluorescein Assay (AID 602200)). Settings: VDR-coactivator binding, fluorescein fluorescence polarization.
Vitamin D3 receptor (Homo sapiens), sequence (P11473 whole entry, looked up): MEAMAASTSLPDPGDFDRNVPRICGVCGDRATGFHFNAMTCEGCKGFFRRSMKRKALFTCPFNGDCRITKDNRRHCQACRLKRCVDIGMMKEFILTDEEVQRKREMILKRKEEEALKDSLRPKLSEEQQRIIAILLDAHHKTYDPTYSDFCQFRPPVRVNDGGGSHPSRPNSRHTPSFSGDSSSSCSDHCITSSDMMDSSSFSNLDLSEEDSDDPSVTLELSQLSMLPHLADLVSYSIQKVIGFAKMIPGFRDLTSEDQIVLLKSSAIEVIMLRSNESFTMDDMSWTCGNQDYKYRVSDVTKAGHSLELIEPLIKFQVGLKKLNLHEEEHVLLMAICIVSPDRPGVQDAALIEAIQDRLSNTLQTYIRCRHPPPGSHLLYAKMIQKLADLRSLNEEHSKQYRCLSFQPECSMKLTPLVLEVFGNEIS
From the text: The vitamin D receptor (VDR) is a ligand-activated transcription factor and is partially responsible for the regulation of the endocrine system. This includes the transcriptional regulation of genes involved in the production of the parathyroid hormone (PTH) and the regulation of the blood calcium level. High levels of PHT can cause hypercalcemia in the case of primary and tertiary hyperparathyroidism. The VDR-mediated gene regulation, activated by its ligand 1,25-dihydroxyvitamin D3 (1,25-(OH)2D3), is governed by the recruitment of coactivators. Our hypothesis is that small molecules, with the ability to inhibit the interaction between VDR and certain coactivators, are able to selectively modulate VDR-mediated transcription. Our long term objective is the application these VDR-coactivator inhibitors to study the role of VDR-coactivator binding for specific VDR regulated genes. Ultimately, these molecules can be developed into new treatments for hypercalcemic hyperparathyroidism. No small molecule or non-peptide inhibitors are known for the VDR-coactivator interaction.
In a collaboration between the University of Wisconsin, Milwaukee and the NIH Chemical Genomics Center (NCGC) a HTS-compatible enzymatic assay was developed. The assay uses fluorescence polarization as its read-out to measure the inhibition between VDR and coregulator peptide SRC2-3 exerted by small molecules. This assay was used to screen the NIH Molecular Libraries Small Molecule Repository (MLSMR). The HTS assay detects polarization at 665 nm emitted by the Alexa Fluor 647 dye. This validation assay measures polarization of fluorescein emission at 521 nm
NIH Chemical Genomics Center [NCGC]
NIH Molecular Libraries Probe Centers Network [MLPCN]
Assay Submitter (PI): Alexander Arnold, University of Wilwaukee
Four microliter of either 1.5 uM VDR-LBD, 5 uM LG19078, and 5 nM SRC2-3 Fluorescein (all final concentrations) in columns 1, 2, and 5 to 48 or 5 nM SRC2-3 Fluorescein in columns 3 and 4 are dispensed into black medium-binding solid bottom Greiner plates. Both solutions are kept at 4 deg C and protected from light and dispensed using a Kalypsys dispenser. Then 23 nl of compounds and controls are added with Kalypsys pintool. […] Plate is centrifuged at 1000 RPM for 15 seconds to remove any residual bubbles. The plate is then incubate at ambient room temperature for 2 hours. It is then read on the Envision for a fluorescent polarization read-out (Ex 495 nm/Em 520 nm)
Potency means the concentration at half of the fitted maximal effect.

Potency, active:
O=C(Nc1nc(-c2ccncc2)cs1)C1COc2ccccc2O1 (stereo not given) 3.16 µM
O=C1C=C(c2ccc(Cl)cc2)C(=O)N1Nc1ccccc1 1.78 µM
CC(=O)N(C1=C(Cl)C(=O)c2ccccc2C1=O)c1ccc(C(=O)O)cc1 2.82 µM
O=C(/C=C/c1ccccc1)c1ccccc1O 14.1 µM
O=C(Nc1ccccc1)c1nnsc1S(=O)(=O)c1ccc(Cl)cc1 7.08 µM
Cc1ccc(-c2nc3ccccn3c2Nc2c(C)cccc2C)o1 28.2 µM
CCOC(=O)c1sc(=S)n2c1[nH]c(=O)c1ccc(C(=O)OC)cc12 6.31 µM
CCOc1ccc(N(Cc2ccccc2)C(=O)c2nc(S(C)(=O)=O)ncc2Cl)cc1 3.55 µM
CC1CCN(C(=S)c2ccc(-c3ccc(Cl)cc3Cl)o2)CC1 25.1 µM
c1ccc2c(C[n+]3csc4ccccc43)cccc2c1 7.08 µM
Cc1cc(C)nc(S/C=C/C(=O)c2ccccc2)n1 3.55 µM
Cc1ccc(O)c(NC(=O)CCS(=O)(=O)c2nc(-c3ccc4c(c3)OCO4)cc(C(F)(F)F)n2)c1 6.31 µM
CCCCS(=O)(=O)c1oc(-c2cccs2)nc1S(=O)(=O)c1ccccc1 3.16 µM
CC(=O)N1CC[n+]2c(-c3ccc([N+](=O)[O-])cc3)csc21 3.98 µM
C[C@@H](NC(=O)OC(C)(C)C)c1nnc(S(=O)(=O)Cc2ccccc2)o1 17.8 µM
Cc1cccc(Oc2c([N+](=O)[O-])c(=O)n(C)c3ccccc23)c1 20 µM
O=c1[nH]c(/C=C\c2cccc(C(F)(F)F)c2)nc(O)c1[N+](=O)[O-] 10 µM
COC(=O)c1sc(-c2ccc(C(C)(C)C)cc2)cc1NC(=O)/C=C/C(=O)O 14.1 µM
COc1ccc(OCc2nnc3n2N=C(c2ccccc2)C(CC(=O)O)S3)cc1 (stereo not given) 1.12 µM
O=C(/C=C/c1ccc(Cl)c([N+](=O)[O-])c1)c1cccnc1 2.51 µM

From PubChem BioAssay (NCATS)
